{"source": "PubChem BioAssay AID1159580", "about": "(chemical genetic matrix, 2015)", "test": "chemical genetic growth profiling, strain panel (AID 1159580);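 also: tested at 20 µM; growth read once vehicle control cultures reached saturation at 30 °C; 1 = growth at the plate median or of vehicle wells; lower values mean less growth of the strain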", "details": "S. cerevisiae deletion strains, growth OD", "note": "Several values for one entry are separate records, joined by “and”; a condition that tells them apart may be missing. Identical values can stand only once. Out of some 5,500 compounds screened, about 2,000 (36%) were called active. Another 18% or so got no clear call; they are omitted. The list shows a part of the results. A number with no mark means an inactive call. Rule as the data show it: active = normalized growth mostly below about 0.91 (no sharp cut-off); inconclusive = no clear call, values can overlap the other calls; inactive = mostly above about 0.92."}
{"smiles": "c1ccc2[nH]c(-c3cscn3)nc2c1", "values": [{"measurement": "normalized growth", "setting": "locus YAL021C, strain ccr4, active compounds read low", "value": 0.964}, {"measurement": "normalized growth", "setting": "locus YAL026C, strain drs2, active compounds read low", "value": 0.956}, {"measurement": "normalized growth", "setting": "locus YAL030W, strain snc1, active compounds read low", "value": 1.01}, {"measurement": "normalized growth", "setting": "locus YBL061C, strain skt5, active compounds read low", "value": 1.01}, {"measurement": "normalized growth", "setting": "locus YBR009C, strain hhf1, active compounds read low", "value": 0.965}, {"measurement": "normalized growth", "setting": "locus YBR021W, strain FUR4, active compounds read low", "value": 0.946}, {"measurement": "normalized growth", "setting": "locus YBR023C, strain chs3, active compounds read low", "value": 0.993}, {"measurement": "normalized growth", "setting": "locus YBR171W, strain sec66, active compounds read low", "value": 1}, {"measurement": "normalized growth", "setting": "locus YBR229C, strain ROT2, active compounds read low", "value": 0.991}, {"measurement": "normalized growth", "setting": "locus YBR231C, strain swc5, active compounds read low", "value": 0.958}, {"measurement": "normalized growth", "setting": "locus YBR279W, strain paf1, active compounds read low", "value": 1.01}, {"measurement": "normalized growth", "setting": "locus YCL011C, strain gbp2, active compounds read low", "value": 0.982}, {"measurement": "normalized growth", "setting": "locus YCL016C, strain dcc1, active compounds read low", "value": 0.95}, {"measurement": "normalized growth", "setting": "locus YCL029C, strain bik1, active compounds read low", "value": 0.945}, {"measurement": "normalized growth", "setting": "locus YCL061C, strain MRC1, active compounds read low", "value": 0.991}, {"measurement": "normalized growth", "setting": "locus YCL069W, strain vba3, active compounds read low", "value": 0.996}, {"measurement": "normalized growth", "setting": "locus YCR088W, strain abp1, active compounds read low", "value": 1.01}, {"measurement": "normalized growth", "setting": "locus YDL005C, strain med2, active compounds read low", "value": 1.02}, {"measurement": "normalized growth", "setting": "locus YDL035C, strain GPR1, active compounds read low", "value": 0.996}, {"measurement": "normalized growth", "setting": "locus YDL040C, strain nat1, active compounds read low", "value": 1.01}, {"measurement": "normalized growth", "setting": "locus YDL074C, strain BRE1, active compounds read low", "value": 0.94}, {"measurement": "normalized growth", "setting": "locus YDL101C, strain DUN1, active compounds read low", "value": 1.01}, {"measurement": "normalized growth", "setting": "locus YDL134C, strain PPH21, active compounds read low", "value": 0.998}, {"measurement": "normalized growth", "setting": "locus YDL185W, strain tfp1, active compounds read low", "value": 1.01}, {"measurement": "normalized growth", "setting": "locus YDL192W, strain arf1, active compounds read low", "value": 1.01}, {"measurement": "normalized growth", "setting": "locus YDR069C, strain doa4, active compounds read low", "value": 0.988}, {"measurement": "normalized growth", "setting": "locus YDR101C, strain arx1, active compounds read low", "value": 0.945}, {"measurement": "normalized growth", "setting": "locus YDR137W, strain rgp1, active compounds read low", "value": 0.91}, {"measurement": "normalized growth", "setting": "locus YDR159W, strain sac3, active compounds read low", "value": 0.965}, {"measurement": "normalized growth", "setting": "locus YDR162C, strain NBP2, active compounds read low", "value": 1.01}, {"measurement": "normalized growth", "setting": "locus YDR195W, strain ref2", "value": "1.15 [resistant] (active)"}, {"measurement": "normalized growth", "setting": "locus YDR297W, strain sur2, active compounds read low", "value": 1.03}, {"measurement": "normalized growth", "setting": "locus YDR318W, strain mcm21, active compounds read low", "value": 0.998}, {"measurement": "normalized growth", "setting": "locus YDR334W, strain swr1, active compounds read low", "value": 0.998}, {"measurement": "normalized growth", "setting": "locus YDR335W, strain msn5, active compounds read low", "value": 1.02}, {"measurement": "normalized growth", "setting": "locus YDR388W, active compounds read low", "value": 1.01}, {"measurement": "normalized growth", "setting": "locus YDR392W, strain spt3, active compounds read low", "value": 0.867}, {"measurement": "normalized growth", "setting": "locus YDR502C, strain sam2, active compounds read low", "value": 0.971}, {"measurement": "normalized growth", "setting": "locus YEL003W, strain gim4, active compounds read low", "value": "0.132 (active)"}, {"measurement": "normalized growth", "setting": "locus YEL037C, strain rad23, active compounds read low", "value": 0.991}, {"measurement": "normalized growth", "setting": "locus YEL061C, strain CIN8 (second series), active compounds read low", "value": 1}, {"measurement": "normalized growth", "setting": "locus YEL061C, strain CIN8, active compounds read low", "value": 0.987}, {"measurement": "normalized growth", "setting": "locus YER015W, strain faa2, active compounds read low", "value": 0.997}, {"measurement": "normalized growth", "setting": "locus YER016W, strain bim1, active compounds read low", "value": 0.995}, {"measurement": "normalized growth", "setting": "locus YER110C, active compounds read low", "value": 1.02}, {"measurement": "normalized growth", "setting": "locus YER111C, strain swi4, active compounds read low", "value": 1.01}, {"measurement": "normalized growth", "setting": "locus YER155C, strain BEM2 (second series), active compounds read low", "value": "0.833 (active)"}, {"measurement": "normalized growth", "setting": "locus YER155C, strain BEM2, active compounds read low", "value": 0.991}, {"measurement": "normalized growth", "setting": "locus YER167W, strain BCK2, active compounds read low", "value": 0.997}, {"measurement": "normalized growth", "setting": "locus YFR010W, strain ubp6, active compounds read low", "value": 0.986}, {"measurement": "normalized growth", "setting": "locus YGL078C, strain dbp3, active compounds read low", "value": 1.01}, {"measurement": "normalized growth", "setting": "locus YGL086W, strain mad1, active compounds read low", "value": 0.959}, {"measurement": "normalized growth", "setting": "locus YGL167C, strain pmr1, active compounds read low", "value": 1.02}, {"measurement": "normalized growth", "setting": "locus YGL173C, strain kem1, active compounds read low", "value": 1.01}, {"measurement": "normalized growth", "setting": "locus YGL227W, strain vid30, active compounds read low", "value": 1.02}, {"measurement": "normalized growth", "setting": "locus YGL240W, strain doc1, active compounds read low", "value": 0.957}, {"measurement": "normalized growth", "setting": "locus YGL248W, strain PDE1, active compounds read low", "value": 0.992}, {"measurement": "normalized growth", "setting": "locus YGL253W, strain hxk2, active compounds read low", "value": 0.998}, {"measurement": "normalized growth", "setting": "locus YGR135W, strain pre9, active compounds read low", "value": 1.04}, {"measurement": "normalized growth", "setting": "locus YGR252W, strain gcn5, active compounds read low", "value": 0.962}, {"measurement": "normalized growth", "setting": "locus YHR013C, strain ard1, active compounds read low", "value": 0.922}, {"measurement": "normalized growth", "setting": "locus YHR027C, strain rpn1, active compounds read low", "value": 1.01}, {"measurement": "normalized growth", "setting": "locus YHR030C, strain SLT2, active compounds read low", "value": "0.992 and 0.96"}, {"measurement": "normalized growth", "setting": "locus YHR079C, strain IRE1 (second series), active compounds read low", "value": 1}, {"measurement": "normalized growth", "setting": "locus YHR079C, strain IRE1, active compounds read low", "value": 0.963}, {"measurement": "normalized growth", "setting": "locus YHR094C, strain hxt1, active compounds read low", "value": 1.01}, {"measurement": "normalized growth", "setting": "locus YHR129C, strain ARP1, active compounds read low", "value": 0.993}, {"measurement": "normalized growth", "setting": "locus YHR142W, strain chs7, active compounds read low", "value": 1}, {"measurement": "normalized growth", "setting": "locus YHR200W, strain rpn10, active compounds read low", "value": 1}, {"measurement": "normalized growth", "setting": "locus YIL066C, strain RNR3, active compounds read low", "value": 0.954}, {"measurement": "normalized growth", "setting": "locus YIL073C, strain SPO22, active compounds read low", "value": 1.06}, {"measurement": "normalized growth", "setting": "locus YIL125W, strain kgd1, active compounds read low", "value": 1}, {"measurement": "normalized growth", "setting": "locus YIR030C, strain dcg1, active compounds read low", "value": 0.994}, {"measurement": "normalized growth", "setting": "locus YJL092W, strain hpr5, active compounds read low", "value": 0.997}, {"measurement": "normalized growth", "setting": "locus YJL095W, strain BCK1 (second series), active compounds read low", "value": 1.02}, {"measurement": "normalized growth", "setting": "locus YJL095W, strain BCK1, active compounds read low", "value": "0.997 and 0.958"}, {"measurement": "normalized growth", "setting": "locus YJL115W, strain asf1, active compounds read low", "value": 1}, {"measurement": "normalized growth", "setting": "locus YJL129C, strain trk1, active compounds read low", "value": 1.02}, {"measurement": "normalized growth", "setting": "locus YJL134W, strain LCB3, active compounds read low", "value": 1}, {"measurement": "normalized growth", "setting": "locus YJL154C, strain vps35, active compounds read low", "value": 1.01}, {"measurement": "normalized growth", "setting": "locus YJL164C, strain tpk1, active compounds read low", "value": 0.966}, {"measurement": "normalized growth", "setting": "locus YJL166W, strain qcr8, active compounds read low", "value": 1}, {"measurement": "normalized growth", "setting": "locus YJL168C, strain set2, active compounds read low", "value": 1.01}, {"measurement": "normalized growth", "setting": "locus YJL187C, strain SWE1 (second series), active compounds read low", "value": 0.974}, {"measurement": "normalized growth", "setting": "locus YJR043C, strain POL32, active compounds read low", "value": 0.964}, {"measurement": "normalized growth", "setting": "locus YJR066W, strain TOR1, active compounds read low", "value": 0.917}, {"measurement": "normalized growth", "setting": "locus YJR075W, strain HOC1, active compounds read low", "value": 0.979}, {"measurement": "normalized growth", "setting": "locus YKL009W, strain mrt4, active compounds read low", "value": 1.02}]}
